Wnt act: Wnt/beta-catenin pathway activators, primary screen, cell-based, plate reader, single point; Wnt/beta-catenin reporter cell assay, activator; activation, % at 9.35 µM; 300,000 compounds, 1.2% hits; AID 743398, 2014; in the data active = activation above about 30%, passing the limit was not always enough; inconclusive = no clear call, values can overlap the other calls;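 also: 0% = neutral control wells and 100% = positive control wells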
C2C12 statin: suppressors of statin myotoxicity in C2C12 myotubes, primary screen, cell-based, single point, plate reader; C2C12 myotubes + simvastatin, ATP luminescence, 48 h; scaled: DMSO 0, geranylgeraniol control 100; 330,000 compounds, 0.78% hits; rescue of ATP level, % at 7.49 µM;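 active = mean ATP rescue above about 67%, or every replicate alone reaching that limit, limit read from the data, passing the limit was not always enough; inconclusive = no clear call, values can overlap the other calls; inactive = mean under the limit and some replicate under it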;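 also: myotubes were challenged with 10 µM simvastatin during compound exposure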
esBAF inh: Bmi1 luciferase reporter increase in mESCs, primary screen, esBAF inhibitor project, mouse ES cells, Bmi1 luciferase knock-in, single point; 24 h; 100% = twice the neutral-well signal; reporter increase, % at 12.5 µM; 350,000 compounds, 2% hits; in the data active = activation above about 40%; inconclusive = no clear call, values can overlap the other calls;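 also: 0% = median of the plate's neutral control wells and 100% = double that signal; a rise in the Bmi1 reporter signal indicates esBAF inhibition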
MITF TRPM1 HTS: activators of MITF-driven TRPM1 promoter reporter, primary screen, cell-based, SK-MEL-5, luciferase, single point; SK-MEL-5 TRPM1-promoter luciferase, 24 h; % of positive control, neutral wells = 0; activation, % at 12.5 µM; 300,000 compounds, 0.75% hits;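 active = mean activation of at least 80% with every replicate also reaching 80%; inconclusive = mean reaches 80% but some replicate falls short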;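 also: 0% = neutral control wells and 100% = parthenolide positive control wells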
An asterisk follows results filed as active; ? = inconclusive; . = no result given. Most compounds without a hit are left out; they make up all but 3% or so of the library.

SMILES | Wnt act | C2C12 statin | esBAF inh | MITF TRPM1 HTS
CCOc1ccc(/C=N/N(C)c2ccccc2)cc1OC | . | -77 | 86* | 109*
CCOC(=O)/C=C/c1ccc2oc3ccccc3c(=O)c2c1 | 23 | 3 | 49* | 97*
CCc1cnc(N2[C@@H](C#N)[C@@H](c3ccc(C#Cc4ccccc4F)cc3)[C@@H]2CO)s1 | . | -8 | -3 | .
C[C@@H]1CN([C@@H](C)CO)C(=O)c2cc(C3=CCCC3)cnc2O[C@@H]1CN(C)C(=O)Nc1ccc(F)cc1 | . | 40 | 3 | .
CC1CC(=O)C(C(C2=C(O)CC(C)CC2=O)c2ccccc2)=C(O)C1 (centres undefined) | -2 | 101* | . | -6
Cc1ccc(S(=O)(=O)N(C)C[C@@H]2Oc3c(NC(=O)NC4CCCCC4)cccc3C(=O)N([C@H](C)CO)C[C@@H]2C)cc1 | . | -18 | 22 | .
COc1cc(NC(=O)c2ccccc2)c(OC)cc1Cl | . | 130* | -5 | -12
COc1ccc(-c2noc(-c3ccc(Cl)cc3[N+](=O)[O-])n2)cc1OC | 21 | . | . | 71
COc1ccc(NC(=O)Nc2ccc3c(c2)C(=O)N([C@H](C)CO)C[C@H](C)[C@@H](CN(C)C(=O)c2ccccc2)OCCCC[C@@H](C)O3)cc1 | . | -12 | -1 | .
COc1ccc(NC(=O)c2ccc(-c3ccc(C(C)=O)cc3)o2)cn1 | 10 | -25 | 45* | 35
COc1ccc(CNC(=O)c2ccc(N3CCCC3=O)cc2)cc1 | 24 | 7 | 24 | 34
COc1ccc(CNC(=O)C(c2ccncc2)N(C(=O)Cc2cccs2)c2ccc(C)cc2)cc1 (centres undefined) | . | -24 | 130* | 1
O=C(c1ccccc1)c1ccc2nc(-c3ccco3)c(-c3ccco3)nc2c1 | 36* | 3 | 40 | 64
CN(CC(=O)N1CCCCCC1)S(=O)(=O)c1ccccc1 | 20 | -6 | 57* | .
CCCNC(=O)C[C@@H]1CC[C@H]2[C@H](COc3ccc(NC(=O)NC(C)C)cc3C(=O)N2C)O1 | . | -2 | -5 | .
C(=N\c1nccs1)/c1cccnc1 | -2 | 112* | 0 | -6
Fc1ccc(N/N=C/C=C/c2ccccc2)c(F)c1 | 12 | -6 | 51* | 46
O=C(c1cnn(-c2cccc(F)c2)c1)c1ccccc1O | 37* | . | . | 46
COc1ccc2cc(-c3[nH]ncc3CN3CCCCO3)ccc2c1 | 3 | 7 | 56* | 34
CC(=O)c1ccc(OCc2cc(C(=O)N(C)CCOc3ccc(C)cc3)no2)cc1 | 0 | . | . | 116*
C[C@@H]1CCCCO[C@@H](CN(C)S(=O)(=O)c2cn(C)cn2)[C@@H](C)CN([C@@H](C)CO)C(=O)c2cc(NC(=O)Nc3ccc4c(c3)OCO4)ccc2O1 | . | . | 58* | .
O=C(Nc1ccc(Cl)cc1Cl)c1cc2ccccc2o1 | 14 | -63 | 0 | .
c1ccc(Nc2ccccn2)cc1 | 1 | 2 | 2 | .
Cc1nc(-c2ccccc2Cl)sc1C(=O)/C=C/N(C)C | 7 | 9 | 59* | 57
CN(C)/C=C/C(=O)c1ccc(Cl)cc1 | 2 | 2 | 21 | .
SMILES | Wnt act | C2C12 statin | esBAF inh | MITF TRPM1 HTS
COc1cccc(NC(=O)c2cnn(-c3ccccc3)c2C)c1 | 21 | -48 | 7 | .
Cc1ccccc1NC(=O)c1cc2ccccc2o1 | 18 | 0 | 47* | 50
CCN1CCN(c2ccc(NC(=O)c3ccc4c(c3)OCO4)cc2)CC1 | 47* | 4 | 11 | 35
C[C@@H]1CN([C@H](C)CO)C(=O)c2cc(NS(=O)(=O)c3cn(C)cn3)ccc2O[C@H]1CN(C)CC1CCCCC1 | . | 0 | 1 | .
COc1cc(/C=C(/C#N)C(=O)Nc2ccccc2)c(Br)cc1OCc1ccc(C(=O)O)cc1 | 13 | -4 | 8 | 12
Oc1ccc(Cl)cc1C1=Nc2ccccc2N=C(c2ccco2)C1 | 5 | -9 | 26 | -6
O=C(NCc1ccc(Cl)cc1Cl)Nc1ccccc1 | 46* | . | . | 66
CCNC(=O)C[C@H]1CC[C@H]2[C@@H](COC[C@@H](O)CN2Cc2ccc(Cl)c(Cl)c2)O1 | . | 21 | 2 | .
O=C(O)CCCC(=O)Nc1ccc(Br)cc1 | . | 10 | 3 | -4
O=C(CN1C(=O)NC2(CCCCCC2)C1=O)c1ccccc1 | 4 | -12 | -12 | -4
COc1ccc(CN(C)C[C@@H]2Oc3ccc(NC(=O)CCN4CCOCC4)cc3CC(=O)N([C@H](C)CO)C[C@H]2C)cc1 | . | 25 | 2 | .
O=C(Nc1ccccc1)Nc1ccc(Br)c(Cl)c1 | -2 | -30 | 75* | 9
C[C@H](CO)N1C[C@H](C)[C@@H](CN(C)S(=O)(=O)c2cccs2)Oc2ncc(C#CCC3CCCC3)cc2C1=O | . | 3 | -1 | .
CO[C@H]1CN(C)C(=O)c2ccc(NC(=O)c3cnccn3)cc2OC[C@@H](C)N(CCc2ccccc2)C[C@@H]1C | . | -12 | 3 | .
C[C@@H]1CCCCO[C@H](CN(C)C(=O)CCC(F)(F)F)[C@@H](C)CN([C@@H](C)CO)C(=O)c2cc(NS(C)(=O)=O)ccc2O1 | . | -7 | -2 | .
CCCC12CN(C(=O)c3ccco3)CC(CCC)(CN(C(=O)c3ccco3)C1)C2=O | -1 | 77* | 6 | 6
CCn1cnc2cc(NCc3cccs3)ccc21 | 2 | 7 | 31 | 21
CCOc1ccccc1OCCCC(=O)Nc1nc2ccccc2[nH]1 | 0 | . | . | 5
CC(=O)Nc1cccc(-c2nnc(-c3ccccc3)o2)c1 | 35* | -11 | ? | .
Nc1cc2c(cc1Br)-c1ccccc1C2=NO | 34* | -5 | 63* | 16
Clc1ccc(Cc2nc(-c3ccncc3)no2)cc1 | -2 | . | . | 5
CN1C(=O)c2cc(NC(=O)c3ccccc3Cl)ccc2OC[C@H]2O[C@@H](CC(=O)O)CC[C@H]21 | . | -9 | -3 | .
COc1ccc(CCC(=O)Nc2nnc(C)s2)cc1 | 63* | . | . | .
O=C(C[C@@H]1CC[C@H]2[C@@H](COC[C@H](O)CN2S(=O)(=O)c2ccc(F)cc2)O1)NCC1CCCCC1 | . | 7 | 2 | .
O=C(CN1C(=O)CSc2ccccc21)Nc1ccccc1C(=O)N1CCOCC1 | -1 | 90* | 0 | -29
SMILES | Wnt act | C2C12 statin | esBAF inh | MITF TRPM1 HTS
CCOc1cccc(/C=C/c2ccc3cccc(O)c3n2)c1O | 48* | -2 | 87* | 20
Cc1noc(C)c1NC(=O)N(C)C[C@H]1Oc2ccc(NC(=O)Cc3cn(C)c4ccccc34)cc2CC(=O)N([C@@H](C)CO)C[C@H]1C | . | -15 | -2 | .
COc1ccc(S(=O)(=O)Nc2ccc3c(c2)C(=O)N([C@@H](C)CO)C[C@H](C)[C@H](CN(C)Cc2ccc4c(c2)OCO4)OCCCC[C@@H](C)O3)cc1 | . | 11 | -4 | .
O=C(NCCc1ccccc1)c1nccc2ccccc12 | 29 | 4 | 80* | 81*
Cc1[nH]n(-c2ccccc2)c(=O)c1/C=C1\C=NN=C1c1ccccc1 | 0 | . | . | .
CCc1noc(C)c1C(=O)NNC(=O)COc1ccccc1C | 34* | -2 | -8 | -4
C[C@H]1CCCCO[C@H](CN(C)S(=O)(=O)c2cccs2)[C@@H](C)CN([C@@H](C)CO)C(=O)c2cc(NS(=O)(=O)c3cn(C)cn3)ccc2O1 | . | . | 3 | .
O=C(CNCc1ccccc1Cl)Nc1ccc2c(c1)OCCO2 | 3 | -1 | 52* | ?
CCNC(=O)C[C@H]1CC[C@H]2[C@@H](COC[C@@H](O)CN2C(=O)Nc2ccc3c(c2)OCO3)O1 | . | -13 | 53* | .
COc1ccc(NC(=O)N(C)C[C@@H]2Oc3ccc(NC(=O)Nc4cccc5ccccc45)cc3C(=O)N([C@H](C)CO)C[C@@H]2C)cc1 | . | . | 7 | .
Cc1cc(N=Nc2ccccc2)cc(C)c1NC(=O)C(F)(F)F | 43* | . | . | 107*

Screening results (PubChem)
